# Source: PubChem BioAssay (EPA / NIEHS)
# Records with an inconclusive call do not appear. Calls of active or inactive are those of the source. Rule for the calls: active = hit-call score of the fitted dose curve at least 0.9, where 1 is the maximum; inconclusive = response in the unintended direction; inactive = score below 0.9.
# Target: Cellular tumor antigen p53 (Homo sapiens) (UniProt P04637)
# Experiment: TOX21_p53_BLA_p2_ratio: Tox21 HCT-116 p53 Agonism Beta-lactamase Assay, Ratio, Phase 2 (AID 2283592)
# Outline: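 An inducible beta-lactamase reporter in HCT116 cells signals p53 pathway activation. After 16 h chemical exposure at 37C, cells load CCF4-AM substrate for 2 h at room temperature; activity is the cleaved/uncleaved emission ratio relative to DMSO.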
# Sequence of Cellular tumor antigen p53 (Homo sapiens) (P04637 whole entry, looked up): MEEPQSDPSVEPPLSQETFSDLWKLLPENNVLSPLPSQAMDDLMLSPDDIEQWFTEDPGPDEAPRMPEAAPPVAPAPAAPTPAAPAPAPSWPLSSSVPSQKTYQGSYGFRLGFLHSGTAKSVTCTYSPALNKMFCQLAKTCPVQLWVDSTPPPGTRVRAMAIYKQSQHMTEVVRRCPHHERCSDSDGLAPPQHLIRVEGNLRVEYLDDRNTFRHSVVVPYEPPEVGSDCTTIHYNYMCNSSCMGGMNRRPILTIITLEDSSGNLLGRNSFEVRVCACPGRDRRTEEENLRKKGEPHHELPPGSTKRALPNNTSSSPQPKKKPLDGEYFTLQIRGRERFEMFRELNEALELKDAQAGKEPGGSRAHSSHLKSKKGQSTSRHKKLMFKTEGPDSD
row,SMILES,outcome
1,CC1(C)O[C@@H]2C[C@H]3[C@@H]4CCC5=CC(=O)CC[C@]5(C)[C@@]4(F)[C@@H](O)C[C@]3(C)[C@]2(C(=O)CCl)O1,inactive
2,Cc1cccc(O)c1N,inactive
3,FC(F)(F)c1ccccc1-n1ccnc1,inactive
4,CCN(CCO)CCCC(C)Nc1ccnc2cc(Cl)ccc12 (stereo unspecified),inactive
5,Cc1cccc(C)c1NC(=O)NC1=CCCN1C,inactive
6,NC(CO)C(=O)NNCc1ccc(O)c(O)c1O (stereo unspecified),inactive
7,COc1cc(C(=O)N2CCCCCCC2)cc(OC)c1OC,inactive
8,CCC(C=O)CC,inactive
9,CC(=O)Nc1ccc(OCC(O)CNC(C)C)cc1 (stereo unspecified),inactive
10,CCN1C(=O)c2ccccc2C1Nc1ccc(OCCN2CCCCC2)cc1 (stereo unspecified),inactive
11,CN[C@@H]1CCc2[nH]c3ccc(C(N)=O)cc3c2C1,inactive
12,CC1(C)S[C@@H]2[C@H](NC(=O)[C@@H](NC(=O)N3CCNC3=O)c3ccccc3)C(=O)N2[C@H]1C(=O)O,inactive
13,CC(=O)OCC1=C(C(=O)O)N2C(=O)[C@@H](NC(=O)Cc3ccccc3)[C@H]2SC1,inactive
14,CC/C(=C(/CC)c1ccc(OP(=O)(O)O)cc1)c1ccc(OP(=O)(O)O)cc1,inactive
15,COCc1ccc(COC)cc1,inactive
16,CN(C)CCC(O)(c1ccccc1)c1ccccc1Cl (stereo unspecified),inactive
17,Cc1ccccc1N1C(=O)c2cc(S(N)(=O)=O)c(Cl)cc2NC1C (stereo unspecified),inactive
18,NCC1CCC(C(=O)Oc2ccc(CCC(=O)O)cc2)CC1 (stereo unspecified),inactive
19,Cc1cc(N)c(S(=O)(=O)O)cc1Cl,inactive
20,O=C1c2ccccc2C(=O)N1CO,inactive
21,CCCCCCOC(=O)c1cccnc1,inactive
